Reference: PubChem BioAssay AID588651 (The Scripps Research Institute Molecular Screening Center, 2011)
A number with no mark means an inactive call. Active and inactive are the calls of the source. Rule as the data show it: active = inhibition above about 65%; inactive = the rest.

Test system: Fam108b
Assay: Fam108b inhibition by ABPP, late-stage follow-up, biochemical, gel-based ABPP, recombinant soluble Fam108b, HTS hits, complex proteome (AID 588651);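 also: Fam108b spiked into mouse brain membrane proteome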
Conditions: FP-rhodamine labeling in proteome, at 20 µM, hits give high values

Structure (SMILES) | inhibition
CCOC(=O)c1sc(NC(=O)Nc2ccc(Cl)cc2)cc1C | 0%
Cn1c(O)c(C=NNC(=O)c2cc3ccccc3cc2O)c2ccccc21 | 35%
CC(C)(C)c1nc2scc(-c3cccs3)c2c(=O)o1 | 80% (active)
Cc1[nH]c2ccccc2c1C=NNC(=O)c1cccc(S(=O)(=O)Nc2cccc(C(F)(F)F)c2)c1 | 60%
COc1ccc(-c2csc3nc(-c4ccccc4F)oc(=O)c23)cc1 | 95% (active)
Fc1ccc2nc(Nc3nc4cc5c(cc4s3)OCO5)sc2c1 | 0%
O=C1c2ccccc2-c2onc3ccc(NCCCn4ccnc4)c1c23 | 0%
O=C(NN=Cc1ccc(O)cc1)c1cccc(NN=Cc2ccc(O)cc2)c1 | 60%
COc1cc2c(cc1NC(=O)Nc1ccccc1)oc1ccccc12 | 0%
Cc1[nH]c2c(C)cccc2c1CCNC(=O)c1ccc2c(c1[N+](=O)[O-])C(=O)c1ccccc1C2=O | 40%
O=C(Nc1ccc(-c2csc(Nc3ccc(Cl)cc3)n2)cc1)c1cccc(C(F)(F)F)c1 | 95% (active)
Oc1nc(Nc2cccc(Cl)c2)sc1/C=C1\C=Nc2ccccc21 | 80% (active)
O=C(NC1CCCCC1)c1sc(=S)n2c1[nH]c(=O)c1ccccc12 | 0%
O=[N+]([O-])c1ccc(NN=Cc2ccccc2O)cc1 | 0%
O=C(O)c1ccc(S(=O)(=O)/N=C2\C=C(Nc3ccccc3F)C(=O)c3ccccc32)cc1 | 0%
O=[N+]([O-])c1ccc(NN=Cc2c[nH]c3ccccc23)c(S(=O)(=O)Nc2ccc(Cl)cc2)c1 | 0%
